# Screening results deposited in PubChem BioAssay by National Center for Advancing Translational Sciences (NCATS).
# Rows were chosen to be rich in hits. Some 4.6% of all compounds tested hit in one or more screens of this group.
# D1 ag – Allosteric Agonists of the Human D1 Dopamine Receptor: qHTS; D(1A) dopamine receptor (Homo sapiens), P21728; actives 1% (n = 360,000); HEK293 T-REx D1 cells, calcium flux, agonist mode; AID 504660, 2011; activation, % at 2 µM; note: 0% is about no effect
# Target sequence (P21728 whole entry, looked up): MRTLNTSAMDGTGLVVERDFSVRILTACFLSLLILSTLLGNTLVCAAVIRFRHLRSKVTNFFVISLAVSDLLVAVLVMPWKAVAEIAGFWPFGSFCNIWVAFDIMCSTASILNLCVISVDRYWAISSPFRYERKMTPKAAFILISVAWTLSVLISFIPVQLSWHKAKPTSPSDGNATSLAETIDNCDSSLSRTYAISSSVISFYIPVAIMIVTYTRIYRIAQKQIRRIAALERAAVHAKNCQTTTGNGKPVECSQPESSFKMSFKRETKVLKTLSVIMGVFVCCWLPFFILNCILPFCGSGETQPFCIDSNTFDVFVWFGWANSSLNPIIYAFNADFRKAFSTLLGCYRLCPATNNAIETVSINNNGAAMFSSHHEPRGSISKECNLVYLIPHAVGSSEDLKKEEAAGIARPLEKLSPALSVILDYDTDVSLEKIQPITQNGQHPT
#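 Inducible HEK293 T-REx D1 cells, force-coupled to calcium signalling, were plated at 4000 cells/well with tetracycline and held overnight at 30 C. After no-wash calcium dye loading, compound-evoked calcium rise over 180 s flagged agonists.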
# D1 potentiator – Potentiators of Human D1 Dopamine Receptor: qHTS | D(1A) dopamine receptor (Homo sapiens), P21728 | HEK293 TREx D1 cells, calcium flux, dopamine EC20 potentiation | potentiation, % at 10 µM | actives 0.036% (n = 360,000) | AID 504651, 2011; in the data active = potentiation above about 30%; note: 0% is about no effect
# D1 antag – Antagonist of Human D 1 Dopamine Receptor: qHTS. D(1A) dopamine receptor (Homo sapiens), P21728. HEK293 TREx D1 cells, calcium flux, dopamine EC80; stronger effect = lower value. activity change, negative = inhibition, % at 10 µM. actives 3.2% (n = 360,000); in the data active = activity change below about -30%; note: % is set by controls: 0 for no effect and ±100 for the full control effect
#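 Kinetic fluorescence of a calcium dye serves as the read-out. D1-expressing Hek293 Trex cells, induced overnight at 30 C, are exposed to compound for 180 s before an EC80 dopamine addition, then read 180 s further.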
# TRHR enhancer – qHTS for Small Molecule Agonists and Allosteric Enhancers of Human TRH Receptor: Primary Screen for Enhancers. Thyrotropin-releasing hormone receptor (Homo sapiens), P34981. TRHR cells, fluo-8 calcium fluorescence, EC20 TRH enhancement. enhancement, % at 2 µM. actives 0.66% (n = 360,000); in the data active = enhancement above about 30%; note: 0% is about no effect
#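 TRHR-expressing cells loaded with fluo-8 calcium dye were read kinetically (ex 480/em 530) during compound addition, then stimulated with an EC20 of TRH (10 nM final). Enhancement of the Gq-mediated intracellular calcium response was scored.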
# TRHR ag – qHTS for Small Molecule Agonists and Allosteric Enhancers of Human TRH Receptor: Primary Screen for Agonists | actives 0.18% (n = 360,000) | activation, % at 2 µM | AID 493084, 2011 | TRHR cells, calcium flux fluo-8, FDSS agonist mode; note: 0% is about no effect
#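 Agonist-mode FDSS calcium read (Ex 480/Em 530, 1 s cycles) in 1536-well TRHR cells with fluo-8 dye, after 10-cycle baseline and 23 nL compound addition; TRH at EC20 (10 nM final) added afterwards for the enhancer phase.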
# * hit, by the source's call; x = no result given. Cut-off read from the data, not from the text of the source, unless noted: active = activation above about 30%; inactive = the rest.
SMILES,D1 ag,D1 potentiator,D1 antag,TRHR enhancer,TRHR ag
CCOCC(=O)Nc1nnc(C2CCCCC2)s1,-2,-7,-36*,2,0
COc1ccccc1NC(=O)c1cc2c([nH]c1=O)CC(C)(C)CC2=O,0,0,-1,-6,2
CCN(CC)C(=O)C[n+]1cccc(C(N)=O)c1,2,-4,-31*,1,0
COc1ccc(CC(CC(=O)O)C(=O)Nc2ccc(Cl)c(Cl)c2)cc1 (stereo unspecified),-1,14,-31*,0,0
COc1cc(-c2cc(C(=O)O)c3c(OC)c(OC)c(OC)cc3n2)ccc1O,1,-8,-50*,0,1
CCCOc1ccc(-c2c(C(=O)N/N=C/c3ccc(C)cc3)nnn2-c2nonc2N)cc1,2,15,28,10,1
Cc1ccc(NC(=O)CN2C=NS(=O)(=O)c3ccccc32)cc1,0,-1,12,0,0
O=C(CCSc1ccccc1Cl)Nc1cccc([N+](=O)[O-])c1,9,-12,-35*,0,-1
COc1ccc(OC)c(CCNC(=O)Cn2sc3nc(C)cc(C)c3c2=O)c1,3,-10,-48*,8,-1
O=C(c1ccc(CS(=O)Cc2ccccc2Cl)o1)N1CCN(c2ccccn2)CC1 (stereo unspecified),-1,-5,-3,-4,0
Cc1cccc(Nc2n[nH]c(C)c2[N+](=O)[O-])c1,20,-7,-37*,-7,0
CSc1cccc(N2C(=O)N(CC(=O)NCc3ccccc3Cl)c3ccccc3S2(=O)=O)c1,4,-3,10,0,1
Cc1cc(C(=O)Nc2ccccc2C(=O)O)ccc1NC(=O)COc1ccccc1Cl,0,-1,-2,35*,-1
O=C(Nc1cccc(NC(=O)c2ccc(Cl)cc2)n1)c1ccc(Cl)cc1,6,-4,-33*,1,1
CCOc1ccc2c(c1)c(=O)c(C(=O)c1ccc(CC)cc1)cn2CC(=O)Nc1ccc2c(c1)OCCO2,-1,3,3,6,0
N#C/C(=C\c1cc(Cl)c(OCc2ccc(Cl)cc2)c(Cl)c1)C(N)=O,7,-14,-43*,5,1
CC(C)c1ccc(CNCc2ccccc2)cc1,50*,-3,-7,-2,1
Cc1ccc(S(=O)(=O)Nc2nc3n(n2)C(c2ccc(Cl)cc2)C=C(c2ccccc2)N3)cc1 (stereo unspecified),11,-1,19,-3,0
O=C(N/N=C/c1cccs1)C(=O)Nc1cccc(Cl)c1,14,-4,-66*,13,1
Cc1ccc(-c2nn3c(=O)cc(CN4CCN(C(=O)Nc5cc(Cl)ccc5C)CC4)nc3s2)cc1,1,0,-2,6,0
COc1c(C)cc(S(=O)(=O)NCCc2c(C)[nH]c3ccccc23)c(C)c1C,0,-6,-2,-3,1
COc1ccc(NS(=O)(=O)c2ccc(-n3nnc4ccccc43)c([N+](=O)[O-])c2)cc1,36*,-11,-3,-9,2
O=C(c1cc2c(=O)[nH]c3ccccc3c2s1)N1CCN(c2ccc(F)cc2)CC1,1,0,-6,3,-1
Cc1ccc2c(CC(=O)Nc3c(C(=O)Nc4cccc(Cl)c4)oc4ccccc34)coc2c1C,3,0,-1,-1,1
Cn1c(-c2c(N)n(C3CCCC3)c3nc4ccccc4nc23)nc2ccccc21,53*,-5,-16,17,16
SMILES,D1 ag,D1 potentiator,D1 antag,TRHR enhancer,TRHR ag
CCOC(=O)c1ccc(NC(=O)CC2C(=O)N(c3cccc(OC)c3)C(=O)N2Cc2cccnc2)cc1 (stereo unspecified),2,-3,-13,6,0
COc1ccccc1-c1cc(C2CC2)nc(N)c1C#N,3,0,11,6,-1
CCC(C)NC(=O)CCNS(=O)(=O)c1ccc(Br)cc1 (stereo unspecified),2,2,-93*,7,-1
c1ccc(COc2ccc(OCCCNC3CCCC3)cc2)cc1,35*,1,-26,0,3
O=C(CSc1nc(=O)n(CCN2CCOCC2)c2c1CCC2)Nc1cccc(Cl)c1,-3,-1,x,-3,0
Oc1ccc(CCNc2c3ccccc3nc3ccccc23)cc1O,12,6,-51*,-12,0
Cc1cccc(C)c1N1C(=O)CCC(C)(C)C1=O,0,2,11,-1,0
CCCNC(=O)c1ccccc1NC(=O)c1nsc2ccccc12,-1,-3,0,-5,-1
CCOc1ccc(CCNC(=O)CN2C(=O)COc3ccc(S(=O)(=O)N4CCOCC4)cc32)cc1,1,-6,-69*,0,1
CCOc1ccccc1N(CC)C(=O)c1cc2c(=O)n(CC)c3ccccc3c2s1,5,-5,0,50*,0
CCOC(=O)c1ccccc1NC(=O)CSc1nc(=O)[nH]c2c1CCCC2,0,-1,x,-1,0
CN(Cc1ccccc1)C(=O)c1ccc(NC(=O)Cc2cccc(NC(=O)C3CCCN(C(=O)CCc4ccccc4)C3)c2)cc1 (stereo unspecified),8,-4,-33*,0,1
NC(=O)CSCc1nc2ccccc2s1,4,-1,12,37*,2
Cc1noc(/C=C/c2cccnc2)c1[N+](=O)[O-],4,-9,2,-4,1
CCOc1ccc(C(=O)Nc2nnc(S(=O)(=O)N(CC)c3ccccc3C)s2)cc1,5,-4,8,-7,0
CCCCn1c(N)c(N(CCOC)C(=O)CSc2nnc(-c3ccncc3)n2CCC)c(=O)[nH]c1=O,1,-12,2,0,1
CCOc1ccc(/C=C/c2nc(C#N)c(N3CCCCCC3)o2)cc1,1,1,2,-8,-1
